From PubChem BioAssay
APOBEC3A inh: blocks human APOBEC3A ssDNA deamination | P31941 | recombinant A3A, FAM/TAMRA ssDNA deamination fluorescence | inhibition, % at 20 µM | hit rate 0.41% among 330,000;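 active = at least 40% inhibition at 20 µM here, with at most 30% in a related deaminase screen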;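 also: plate controls were A3A with DMSO for no effect and wells lacking A3A enzyme for full effect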
Target sequence (P31941 whole entry, looked up): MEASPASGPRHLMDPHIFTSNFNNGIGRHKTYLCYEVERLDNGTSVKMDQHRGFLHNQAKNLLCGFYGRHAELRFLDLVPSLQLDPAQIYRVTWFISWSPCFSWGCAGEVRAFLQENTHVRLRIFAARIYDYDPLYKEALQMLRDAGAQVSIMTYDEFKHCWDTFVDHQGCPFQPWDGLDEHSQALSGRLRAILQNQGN
rCAG RNA binder: binds r(CAG) RNA repeats. AID 651821. inhibition, % at 3 µM. r(CAG) RNA repeat, TO-PRO-1 dye displacement fluorescence. hit rate 1.3% among 370,000;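 active = inhibition above the plate cutoff, the mean of all test compounds on that plate plus 3 SD, cut at about 35% in these data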;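 also: 0% = DMSO alone and 100% = 100 µM mitoxantrone as full dye displacement; higher means more dye released from RNA so lower well fluorescence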
PHOSPHO1 block: blocks human PHOSPHO1 phosphatase activity; Q8TCT1; recombinant PHOSPHO1, absorbance phosphatase assay; inhibition, % at 13.3 µM; hit rate 1.1% among 290,000; AID 1565; in the data active = inhibition above about 60%
ALR H2O2 inh: blocks human ALR sulfhydryl oxidase activity; P55789; purified ALR, DTT oxidation, H2O2 HRP-luminol luminescence; inhibition, % (no concentration beside the values); hit rate 3.8% among 290,000; AID 485317;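 active = mean replicate inhibition above about 79%, with every replicate also reaching it, limit read from the data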
A3G deaminase: APOBEC3G (human) deaminase inhibition | Q9HC16 | recombinant A3G, ssDNA deamination FAM/TAMRA fluorescence | inhibition, % at 20 µM | hit rate 0.28% among 330,000 | AID 493012;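 active = inhibition of at least 40% at 20 µM, with no more than 30% in the related APOBEC3A deaminase screen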;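 also: plate controls were DMSO wells with A3G for no effect and wells lacking A3G enzyme for full effect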
Target sequence (Q9HC16 whole entry, looked up): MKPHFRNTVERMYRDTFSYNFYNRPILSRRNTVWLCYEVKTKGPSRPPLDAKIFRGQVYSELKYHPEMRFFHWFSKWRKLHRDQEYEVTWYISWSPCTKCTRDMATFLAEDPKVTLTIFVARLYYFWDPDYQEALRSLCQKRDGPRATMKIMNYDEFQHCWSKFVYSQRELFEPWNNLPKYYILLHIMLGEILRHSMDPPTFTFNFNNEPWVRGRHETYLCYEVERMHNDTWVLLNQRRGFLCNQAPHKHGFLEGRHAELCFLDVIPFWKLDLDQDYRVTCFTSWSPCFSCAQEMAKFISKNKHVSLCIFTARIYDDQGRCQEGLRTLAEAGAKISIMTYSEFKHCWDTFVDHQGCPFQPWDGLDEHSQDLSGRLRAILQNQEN
aDG glyco act: increases alpha dystroglycan glycosylation; Pro5-aDG cells, alpha-DG glycosylation AlphaScreen (IIH6); 0% Pro5, 100% B10-LARGE cell signal; hit rate 0.22% among 360,000; activation, % at 10 µM;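 active = activation of at least 8% versus controls, or a plate z-score of at least 8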;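 also: Pro5 are CHO cells carrying HIG-tagged alpha-DG that lacks glycosylation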
A3A conf: APOBEC3A (human) deaminase inhibition, confirmed; shares compounds with APOBEC3A inh; recombinant A3A, ssDNA deaminase UDG fluorescence assay; inhibition, % at 20 µM; hit rate 63% among 1,400; AID 493151;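 active = inhibition reaching a set limit, 80% of the first screen's cutoff, at 20 µM in any replicate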;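 also: plate controls were DMSO wells with A3A for no effect and wells lacking A3A enzyme for full effect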
UDG A3A counter: counter-screen for APOBEC3A inhibitors: UDG; shares compounds with APOBEC3A inh; UDG counterscreen, FAM/TAMRA uracil oligo fluorescence; inhibition, % at 20 µM; 1,000 tested, under 10 active; AID 504714; call rule not given here
Active calls of the source: *; . = no result shown; ! = not confirmed by another sample. Most compounds without a hit are left out; they make up all but 5.4% or so of the library.

SMILES	APOBEC3A inh	rCAG RNA binder	PHOSPHO1 block	ALR H2O2 inh	A3G deaminase	aDG glyco act	A3A conf	UDG A3A counter
CCN1/C(=C\C(C)=O)Sc2ccc(OC)cc21	58*	.	61*	9	16	0	67*	2
CC[n+]1ccc(/C=C/c2c[nH]c3ccccc23)cc1	48*	-136	-25	38	2	0	64*	-8
N/C(=N\NS(=O)(=O)c1ccccc1)c1ccccn1	-6	-2	.	59	-9	0	.	.
COC(=O)N1Cc2ccnnc2CC1c1ccccc1-c1ccc(F)cc1 (configuration not stated)	.	2	.	.	.	.	.	.
N#CC1=C(SCC(=O)NC2CC2)NC(=O)C(C#N)C12CCCCC2 (configuration not stated)	-4	2	-28	-15	-7	0	.	.
CCOC(=O)c1c(NC(=O)CSc2nnc(CNc3ccc(F)cc3)o2)sc(C)c1C	2	1	53	-5	2	0	.	.
c1ccc(-c2c[nH]c3ccc(OCCN4CCOCC4)c(-c4ccccc4)c23)cc1	.	3	.	.	.	.	.	.
CSc1cccc(N2CC(C(=O)Nc3cccc(S(=O)(=O)N4CCCC4)c3)CC2=O)c1 (configuration not stated)	56*	3	.	-5	15	0	14	.
CCN1CCN(c2ccc(NC(=O)c3ccc(Cl)c(S(=O)(=O)N4CCCC4)c3)cc2)CC1	40*	-2	.	.	1	0	15	.
Cc1ccc(Cl)c(OCC(=O)Nc2cccnc2)c1	44*	-6	12	-3	4	0	-3	.
CCC(=Cc1ccccc1OC)c1ccncc1	.	-1	.	.	.	0	.	.
O=C1OC(c2ccc3c(c2)OCO3)=N/C1=C\c1ccc(C(=O)O)cc1	40*	10	31	.	11	0	32*	-3
COc1ccc(C(=O)C[N+]2(C)CCOCC2)cc1	64*	4	80*	-2	20	0	67*	-2
CN(C(=O)c1cccc(NC(=O)Cc2ccc(NC(=O)C3CCN(C(=O)CCc4ccccc4)CC3)cc2)c1)C1CCCCC1	.	15	.	.	.	0	.	.
CC1(C)CC(=O)C(C(=O)C2CCN(S(=O)(=O)c3ccccc3)CC2)C(=O)C1	47*	1	28	-6	-7	0	-5	1
CC(C)CN1C(=O)[C@@]2(CC(=O)N(C)C2c2ccccc2)c2cc(-n3cc(-c4ccccc4)nn3)ccc21 (some centres not stated)	.	5	.	.	.	.	.	.
O=S(=O)(c1ccc(C(F)(F)F)cc1)N1CCCc2nc(-c3ccccc3)ccc21	.	2	.	.	.	.	.	.
CCOC1=C2[C@@H](CN(S(=O)(=O)c3ccc(C)cc3)[C@H]2c2ccccc2F)[C@H]2C(=O)NC(=O)[C@H]2C1	.	5	.	.	.	0	.	.
Cn1c(SCC(=O)NCc2ccccc2)nnc1-c1ccc(NC(=O)CCc2ccccc2)cc1	58*	-4	-20	0	14	0	51*	-1
Cn1c(=O)c2[nH]c(C3CC3)nc2n(C)c1=O	.	0	.	.	.	0	.	.
Cc1oc(-c2cccs2)nc1CNC[C@H]1O[C@@H](n2cnc(C(N)=O)n2)[C@H](O)[C@@H]1O	.	6	.	.	.	0	.	.
O=C(NCc1ccc2c(c1)OCO2)c1cc(-n2cnnc2)ccc1Cl	57*	0	-7	-6	12	0	72*	-1
CCC(C)c1ccccc1NC(=O)c1cccc(-n2cnnn2)c1 (configuration not stated)	52*	2	.	-6	2	0	34*	-38
CN(C(=O)/C=C/c1ccco1)c1ccccc1C(=O)O	44*	6	2	12	10	0	22*	-2
Cc1ccc(Nc2nc3ccccc3n3nnnc23)cc1	46*	3	45	4	3	0	1	.
SMILES	APOBEC3A inh	rCAG RNA binder	PHOSPHO1 block	ALR H2O2 inh	A3G deaminase	aDG glyco act	A3A conf	UDG A3A counter
COC(=O)C[C@@H]1CC[C@H]2[C@@H](COc3ccc(NC(=O)c4ccc(Cl)cc4)cc3C(=O)N2C)O1	.	6	.	.	.	.	.	.
CN(C)CCN(Cc1ccccc1)C(=O)[C@H](Cc1ccccc1)N1C(=O)c2ccccc2C1=O	42*	2	5	.	2	0	24	.
C[n+]1ccc(C(=O)Nc2ccccc2Cl)cc1	73*	-2	-137	9	14	0	69*	-2
CCn1c(-c2ccc(C(C)(C)C)cc2)n[nH]c1=S	1	-2	-2	-5	23	2	.	.
C[n+]1c(/C=C/c2ccc(O)cc2)ccc2ccccc21	57*	3	22	99*	28	0	75*	5
COC(=O)c1ccc(-n2cc(-c3ccc(OC)cc3)[nH]c2=S)cc1	.	12	-3	88*	.	0	.	.
COc1ccc2sc(NC(=O)c3ccco3)nc2c1	61*	0	96*	-14	29	0	48*	-2
Nc1ccc2nc(SCC(=O)c3ccccc3)sc2c1	-7	8	.	41	-7	0	.	.
O=C(N/N=C/c1cc(Br)cc(Br)c1O)c1cccc(S(=O)(=O)N2CCOCC2)c1	-1	5	25	-4	-11	0	.	.
CCn1c(SCC(=O)NN=Cc2c(C)nn(-c3ccccc3)c2C)nnc1-c1ccc(OC)c(OC)c1	.	-1	.	.	.	.	.	.
CC[n+]1c(/C=C/c2ccc(OC(C)=O)c(OC)c2)ccc2ccccc21	53*	-2	1	57	20	0	58*	.
COc1ccccc1CNC(=O)c1cc(-c2cc(F)ccc2OC(C)C)n[nH]1	.	3	.	.	.	1	.	.
CN(C)Cc1c(O)ccc2ccccc12	2	16	13	11	0	0	.	.
COc1ccc(OC)c(NS(=O)(=O)c2cccs2)c1	62*	2	19	-8	-5	0	-1	3
O=Nc1c(O)ccc2cc(S(=O)(=O)O)ccc12	.	.	.	.	.	0	.	.
CN(C)Cc1c(C(=O)N/N=C/c2ccncc2)nnn1-c1nonc1N	48*	0	36	1	-9	0	0	-1
COc1ccc(NC(=O)CCCSc2ccccc2)cc1	42*	-3	-30	-2	9	0	7	.
CN(C)c1cc[n+](CC(=O)Nc2ccc(OC(F)F)cc2)cc1	48*	-1	12	10	11	0	65*	-3
Cc1c2ccccc2cc(Cc2ccccc2)[n+]1C	43*	1	14	7	8	0	60*	-3
